# A selection: hits, their analogues and other compounds. The true share with any hit is near 6.8%.
# Pf Dd2 inh: P. falciparum Dd2 growth inhibition; SYBR Green, 72 h; active compounds read low; activity change, % at 10 µM; 2.3% of 94,000 active; in the data active = activity change below about -80%; inconclusive = no clear call, values can overlap the other calls
# T cruzi growth-1: blocks T. cruzi growth in NIH3T3 culture; T. cruzi beta-gal in NIH3T3, GalScreen luminescence, 90 h; inhibition, % at 8.34 µM; 5.9% of 77,000 active; AID 624255;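 active = mean inhibition above about 93%, with at least 55% of replicates each passing it, limit read from the data, passing the limit was not always enough; inconclusive = only one of those two conditions holds; inactive = neither condition holds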
# C diff HTS: blocks growth of Clostridium difficile; Clostridium difficile clinical isolate growth, OD600, 24 h; active compounds read low; growth activity, negative = inhibition, % at 16 µg/mL (by protocol); 0.25% of 86,000 active; AID 1259249;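 active = mean growth activity at or below -80% and every replicate also at or below -80%; inconclusive = mean at or below -80% but some replicate above -80%; inactive = mean growth activity above -80%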;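 note: 0% = DMSO wells and -100% = levofloxacin 16 µg/mL wells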
# T cruzi growth-2: inhibitors of T. cruzi proliferation; shares compounds with T cruzi growth-1; T. cruzi beta-gal in NIH3T3, GalScreen luminescence, 90 h; inhibition, % at 8.35 µM; 72% of 5,600 active; AID 651739;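 active = mean replicate inhibition above about 95% and at least 55% of replicates individually reaching it, limit read from the data; inconclusive = only one of the two criteria is met; inactive = neither criterion is met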
# T cruzi growth-3: Trypanosoma cruzi proliferation inhibition. shares compounds with T cruzi growth-1. T. cruzi beta-gal in NIH3T3, GalScreen luminescence, 90 h. inhibition, % at 2.09 µM. 21% of 5,600 active;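 active = mean inhibition above about 95%, with at least 55% of replicates also reaching it, limit read from the data; inconclusive = meets just one of the two conditions; inactive = meets neither condition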;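 note: plate controls were neutral control median for no effect and positive control median for full effect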
# NIH3T3 tox: kills mouse NIH/3T3 fibroblasts; 14% of 5,600 active; AID 651742; NIH/3T3 viability, CellTiter-Glo ATP luminescence, 90 h; cytotoxicity (signal decrease), % at 8.35 µM; shares compounds with T cruzi growth-1;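 active = mean signal decrease across replicates above about 35% based on untreated-well scatter, with enough replicates individually passing, limit read from the data; inconclusive = no rule stated though some were filed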;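 note: 0% = median of neutral control wells and 100% = median of positive control wells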
# 3T3 cytotox 2: kills mouse NIH/3T3 fibroblasts; shares compounds with T cruzi growth-1; NIH/3T3 viability, CellTiter-Glo ATP luminescence, 90 h; inhibition, % at 24.9 µM; 56% of 5,600 active; AID 651744;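 active = mean loss of cell viability signal at or above a set limit, and enough replicates individually reaching it; inconclusive = meets only the mean limit or only the replicate share; inactive = meets neither condition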;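 note: 0% = median of neutral control wells and 100% = median of positive control wells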
# Numbers without * were called inactive; ? = inconclusive; . = no result shown.
SMILES,Pf Dd2 inh,T cruzi growth-1,C diff HTS,T cruzi growth-2,T cruzi growth-3,NIH3T3 tox,3T3 cytotox 2
C[C@@H]1CN([C@@H](C)CO)C(=O)c2c(c3ccccc3n2C)-c2ccccc2CO[C@@H]1CN(C)S(=O)(=O)c1ccc(Cl)cc1,-87*,100*,.,98*,102*,3,66*
COc1ccc(CN(C)C[C@H]2Oc3ccc(NC(=O)CCCCCC(=O)Nc4ccccc4N)cc3CC(=O)N([C@H](C)CO)C[C@H]2C)cc1,-39,24,-17,.,.,.,.
CCC(=O)Nc1ccc2c(c1)C(=O)N(C)[C@H]1CC[C@H](CC(=O)NCCc3ccncc3)O[C@H]1CO2,12,4,-9,.,.,.,.
Cc1noc(C)c1NC(=O)Nc1cccc2c1O[C@@H](CN(C)C(=O)Nc1ccc(F)cc1)[C@@H](C)CN([C@@H](C)CO)C2=O,20,-13,.,.,.,.,.
O=C(Nc1ccc(Cl)cc1)N1[C@@H]2CNC[C@H]1C2c1ccc(/C=C/c2ccccc2)cc1 (stereo partly drawn),-40,.,-98*,.,.,.,.
COCC(=O)N1[C@H](CO)[C@@H](c2ccccc2)[C@@H]1CN(C)C(=O)c1ccccc1,-39,90,-6,.,.,.,.
COCC(=O)N(C)C[C@@H]1Oc2cc(-c3ccc(F)cc3)ccc2S(=O)(=O)N([C@@H](C)CO)C[C@@H]1C,9,14,-3,.,.,.,.
Cc1noc(C)c1S(=O)(=O)Nc1ccc2c(c1)CC(=O)N([C@@H](C)CO)C[C@@H](C)[C@@H](CN(C)S(=O)(=O)c1ccc(Cl)cc1)O2,-26,?,6,71,33,3,39*
Cc1nn(C)cc1NC(=O)C[C@@H]1CC[C@@H]2[C@@H](COc3ccc(NC(=O)Nc4cccc(Cl)c4)cc3C(=O)N2C)O1,-8,51,9,.,.,.,.
C[C@@H]1CCCCO[C@@H](CN(C)S(=O)(=O)c2ccccc2)[C@H](C)CN([C@@H](C)CO)C(=O)c2cc(NC(=O)Nc3ccc(F)cc3)ccc2O1,-36,104*,11,107*,38,1,-9
CCS(=O)(=O)N1CCCCN2[C@H](CO)[C@@H](c3ccc(C#Cc4ccccc4OC)cc3)[C@@H]2C1,-15,58,-2,.,.,.,.
C[C@@H]1CCCCO[C@@H](CN(C)Cc2ccccc2)[C@H](C)CN([C@@H](C)CO)C(=O)c2cc(NC(=O)NC3CCCCC3)ccc2O1,-46,-112,-2,.,.,.,.
CO[C@@H]1CN(C)C(=O)c2ccc(NC(C)=O)cc2OC[C@H](C)N(C(=O)c2ccncc2)C[C@@H]1C,18,27,.,.,.,.,.
O=C(C[C@H]1CC[C@H]2[C@@H](COC[C@H](O)CN2Cc2cccc(C(F)(F)F)c2)O1)NCc1ccccc1,-13,24,.,.,.,.,.
CN1CCN(C(=O)C[C@@H]2CC[C@@H]3[C@H](COc4ccc(NC(=O)C5CCCC5)cc4C(=O)N3C)O2)CC1,-2,.,0,.,.,.,.
C[C@@H]1CN([C@@H](C)CO)C(=O)Cc2cc(NS(=O)(=O)c3ccc(Cl)cc3)ccc2O[C@H]1CN(C)Cc1ccc(Cl)c(Cl)c1,-10,?,73,82,87,42*,104*
C[C@@H]1CN([C@@H](C)CO)S(=O)(=O)c2ccc(C#CC3CC3)cc2O[C@H]1CN(C)C(=O)c1cccc(F)c1,15,.,25,.,.,.,.
C[C@@H]1CN([C@H](C)CO)C(=O)c2cc(C#CCN(C)C)cnc2O[C@@H]1CN(C)Cc1ccc(-c2ccccc2)cc1,.,63,12,.,.,.,.
N#Cc1cccc(-c2ccc([C@H]3[C@H]4CN(C(=O)Nc5ccc(F)cc5)CCCCN4[C@H]3CO)cc2)c1,7,100*,13,101*,31,5,15
CN(C)CC(=O)N1[C@H](C#N)[C@H](c2ccc(C#CC3CCCCC3)cc2)[C@H]1CO,-26,93,6,.,.,.,.
C[C@H](CO)N1C[C@H](C)[C@H](CN(C)C(=O)Nc2cccc3ccccc23)OCCCC[C@H](C)Oc2ccc(NS(=O)(=O)c3ccc(F)cc3)cc2C1=O,-31,28,-11,.,.,.,.
O=C(C1CCCC1)N1CCCCN2[C@H](CO)[C@@H](c3ccc(C#CC4(O)CCCC4)cc3)[C@H]2C1,-13,104*,-1,-5,20,6,19
C[C@@H]1CCCCO[C@H](CN(C)S(=O)(=O)c2ccccc2)[C@@H](C)CN([C@@H](C)CO)C(=O)c2cc(NC(=O)Nc3ccc(C(F)(F)F)cc3)ccc2O1,-82*,103*,-11,106*,109*,42*,70*
COC(=O)[C@@H]1[C@@H](CO)[C@@H]2Cn3c(ccc(-c4ccccc4)c3=O)[C@@H]2N1Cc1cccc(F)c1,-12,?,9,26,-17,-8,-1
C[C@H]1CN([C@@H](C)CO)C(=O)c2cc(C#CCc3ccccc3)cnc2O[C@@H]1CN(C)Cc1cccc(F)c1,-52,?,.,90,89,-34,104*
SMILES,Pf Dd2 inh,T cruzi growth-1,C diff HTS,T cruzi growth-2,T cruzi growth-3,NIH3T3 tox,3T3 cytotox 2
CC=Cc1ccc2n(c1=O)C[C@H]1[C@H](CO)[C@@H](C(=O)NCCC)[C@@H]2N1C(=O)C1CCCC1 (mixture of isomers),9,27,2,.,.,.,.
C[C@@H]1CCCCO[C@@H](CN(C)C(=O)c2ccccc2)[C@H](C)CN([C@@H](C)CO)C(=O)c2cc(NC(=O)NC3CCCCC3)ccc2O1,-13,-11,-3,.,.,.,.
CC(=O)N1[C@@H](CO)[C@@H](c2ccccc2)[C@@H]1CN(CC1CCC1)C(=O)CN(C)C,-6,98*,5,30,-18,8,22
Cc1cccc(S(=O)(=O)N2C[C@@H]3[C@H](c4ccccc42)[C@H](CO)N3C(=O)C2CC2)c1,6,10,5,.,.,.,.
O=C(NCc1ccc(F)cc1)[C@@H]1[C@@H](CO)[C@@H]2Cn3c(cccc3=O)[C@H]1N2,8,?,-4,-31,-25,-19,-13
Cc1ccc(S(=O)(=O)N[C@H]2CC[C@@H](CCn3cc(C4(O)CCCC4)nn3)O[C@H]2CO)cc1,-13,-31,1,.,.,.,.
C[C@H](CO)N1C[C@H](C)[C@@H](CN(C)Cc2ccccc2)Oc2ccc(NC(=O)Cc3cn(C)c4ccccc34)cc2CC1=O,-82*,70,-5,.,.,.,.
C[C@@H]1CCn2cc(nn2)COC[C@@H](Cc2ccccc2)NC1=O,.,.,-2,.,.,.,.
C[C@@H]1CN([C@@H](C)CO)C(=O)c2cc(NS(=O)(=O)c3ccc(F)cc3)ccc2O[C@@H](C)CCCCO[C@H]1CN(C)S(=O)(=O)c1ccccc1,-53,0,-9,.,.,.,.
C[C@H]1CN([C@@H](C)CO)S(=O)(=O)c2ccc(C#CCC3CCCC3)cc2O[C@@H]1CN(C)Cc1ccc(C(=O)O)cc1,-34,-17,-14,.,.,.,.
C[C@@H]1CN([C@@H](C)CO)C(=O)c2cc(NS(=O)(=O)c3ccccc3)ccc2O[C@@H](C)CCCCO[C@@H]1CN(C)C(=O)c1ccncc1,-22,-70,.,.,.,.,.
CC(C)CC#Cc1cnc2c(c1)C(=O)N([C@@H](C)CO)C[C@@H](C)[C@@H](CN(C)C(=O)CC1CC1)O2,-10,.,-5,.,.,.,.
C[C@@H]1CN([C@H](C)CO)S(=O)(=O)c2ccc(-c3ccccc3F)cc2O[C@@H]1CN(C)C,-1,49,-1,.,.,.,.
CC(C)CC#Cc1ccc2c(c1)O[C@H](CN(C)C(=O)NC1CCCC1)[C@H](C)CN([C@H](C)CO)S2(=O)=O,-11,120*,5,103*,93,18,104*
O=C(C[C@H]1CC[C@H]2[C@@H](COC[C@H](O)CN2Cc2ccc(Oc3ccccc3)cc2)O1)Nc1nccs1,-52,191*,11,103*,54,3,20

# Screening data from PubChem.
